LAP4-GFP MLPCN: modulators of LAP4-GFP expression in yeast, primary screen, S. cerevisiae, multiplex flow cytometry, MLPCN library; 3 h; median GFP as percent of DMSO wells; GFP response vs DMSO, % at 10 µM; 320,000 tested, 0.34% active; AID 2023, 2009;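 active = GFP response vs DMSO above a set limit, about the screen mean plus 3 SD, cut at about 150% in these data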
RPL19A-GFP yeast: RPL19A-GFP expression modulators in yeast, primary screen, cell-based, S. cerevisiae, multiplex flow cytometry, MLPCN | S. cerevisiae RPL19A-GFP strain, 3 h; hits give low values | percent response vs DMSO, % at 10 µM | 330,000 tested, 0.3% active | AID 2025, 2009;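 active = percent response vs DMSO below 50%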;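 note: median channel GFP fluorescence of the barcoded RPL19A-GFP strain; ratio of sample median GFP to plate DMSO average so 100% = DMSO; lower means less RPL19A-GFP as with rapamycin TOR inhibition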
MEP2 TOR yeast: modulators of MEP2-GFP levels in yeast, primary screen, S. cerevisiae, multiplex flow cytometry, MLPCN library. S. cerevisiae MEP2-GFP strain, 3 h; 100% = DMSO control level. GFP response vs DMSO, % at 10 µM. 330,000 tested, 0.51% active;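 active = GFP response versus DMSO above a set limit, roughly screen mean plus 3 SD, cut at about 180% in these data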;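 note: median GFP fluorescence of the barcode-gated MEP2-GFP cells per well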
CIT2 TOR yeast: modulators of CIT2-GFP expression in yeast, primary screen, S. cerevisiae, GFP fusion, multiplex flow cytometry, MLPCN library; S. cerevisiae CIT2-GFP strain, 3 h; 100 means same as DMSO wells; GFP response vs DMSO, % at 10 µM; 320,000 tested, 0.065% active; AID 2029, 2009;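 active = GFP response relative to DMSO above a set limit, near the screen mean plus 3 SD, cut at about 150% in these data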;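 note: ratio of well median GFP fluorescence to mean of DMSO wells on the plate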
AGP1-GFP MLPCN: modulators of AGP1-GFP expression in yeast TOR pathway, primary screen, cell-based, multiplex flow cytometry, S. cerevisiae, MLPCN library | 3 h; GFP as percent of DMSO wells | GFP response vs DMSO, % at 10 µM | 320,000 tested, 0.02% active | AID 2066, 2009;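 active = GFP response relative to DMSO above a set limit, near screen average plus 3 SD, cut at about 150% in these data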;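 note: median GFP channel fluorescence of the gated AGP1 strain per well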
LAP4-GFP pick2: LAP4-GFP expression modulators in yeast, confirmation, cell-based, second cherry pick, flow cytometry; 590 tested, 20% active; shares compounds with LAP4-GFP MLPCN; S. cerevisiae LAP4-GFP strain, 3 h; GFP response vs DMSO, % at 10 µM;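 active = GFP signal as percent of the solvent control above about 150%, meaning raised reporter expression, limit read from the data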;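 note: ratio of well median GFP fluorescence to plate DMSO mean so 100% = DMSO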
MEP2-GFP pick2: modulators of MEP2-GFP levels in yeast, confirmation, S. cerevisiae, flow cytometry GFP, second cherry picks. shares compounds with LAP4-GFP MLPCN. S. cerevisiae MEP2-GFP strain, 3 h. GFP response vs DMSO, % at 10 µM. 590 tested, 10% active. AID 2622, 2010;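 active = GFP signal above 150% of the solvent control wells, that is a rise of more than half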;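 note: median channel GFP fluorescence of all gated yeast cells per well; ratio of median GFP to plate DMSO average so 100% = DMSO level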
RPL19A-GFP pick2: RPL19A-GFP modulators in TOR pathway yeast, confirmation, cell-based, S. cerevisiae, flow cytometry, second cherry pick. shares compounds with LAP4-GFP MLPCN. S. cerevisiae RPL19A-GFP strain, 3 h; hits give low values; 100% means same as DMSO wells. GFP response vs DMSO, % at 10 µM. 590 tested, 3% active. AID 2623, 2010;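 active = under 65% GFP response relative to DMSO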;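 note: median GFP channel fluorescence per well over the all cells gate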
CIT2-GFP pick2: modulators of CIT2-GFP expression in yeast, confirmation, flow cytometry, second cherry pick, single plex | GFP response vs DMSO, % at 10 µM | 590 tested, 8% active | shares compounds with LAP4-GFP MLPCN | S. cerevisiae CIT2-GFP strain, 3 h; DMSO control wells read 100%;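 active = GFP response vs DMSO above about 150%, limit read from the data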;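 note: median green fluorescence per well over all gated yeast cells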
AGP1-GFP pick2: AGP1-GFP expression modulators, hit retest, confirmation, cell-based, flow cytometry, S. cerevisiae, cherry pick set 2; shares compounds with LAP4-GFP MLPCN; S. cerevisiae AGP1-GFP strain, 3 h; percent response vs DMSO, % at 10 µM; 590 tested, under 10 active; AID 2643, 2010;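 active = over 150 percent of DMSO response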;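 note: median GFP channel fluorescence over all cells without mother daughter split; sample median GFP divided by mean DMSO control so 100% equals DMSO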
s288c autofluor: compound autofluorescence in yeast s288c, dose response, artefact control for yeast TOR pathway GFP screen, s288c strain; shares compounds with LAP4-GFP MLPCN; S. cerevisiae s288c, 520 nm autofluorescence, flow cytometry, 3 h; hits give high values; zero means same as solvent-only cells; fluorescence change (kMESF span) at 33 µM; 610 tested, under 10 active;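 active = fluorescence span over the dose series, or activity score, above about 33, limit read from the data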
* hit, by the source's call. The list is not random: actives were taken first. Their share in the collection is about 0.92%.

How did CCCCCCCCn1sccc1=O do in these assays?
LAP4-GFP MLPCN: 207*; RPL19A-GFP yeast: 88; MEP2 TOR yeast: 98; CIT2 TOR yeast: 86; AGP1-GFP MLPCN: 72; LAP4-GFP pick2: 180*; MEP2-GFP pick2: 185*; RPL19A-GFP pick2: 85; CIT2-GFP pick2: 174*; AGP1-GFP pick2: 87; s288c autofluor: 1.6

What do the screens show for `Cc1ccc(N2C(=O)NC(=O)/C(=C\c3cc(C)n(-c4ccc(C(=O)O)cc4)c3C)C2=O)cc1`?
LAP4-GFP MLPCN: 91; RPL19A-GFP yeast: 101; MEP2 TOR yeast: 100; CIT2 TOR yeast: 104; AGP1-GFP MLPCN: 100

How did O=C1C(=O)c2ccccc2-c2ccccc21 do in these assays?
LAP4-GFP MLPCN: 105; RPL19A-GFP yeast: 95; MEP2 TOR yeast: 99; CIT2 TOR yeast: 81; AGP1-GFP MLPCN: 77; s288c autofluor: 2.1

Results for Cc1ccsc1/C=C1\C(=O)NC(=S)N(C)C1=O ?
LAP4-GFP MLPCN: 52; RPL19A-GFP yeast: 55; MEP2 TOR yeast: 87; CIT2 TOR yeast: 90; AGP1-GFP MLPCN: 56; LAP4-GFP pick2: 103; MEP2-GFP pick2: 128; RPL19A-GFP pick2: 67; CIT2-GFP pick2: 79; AGP1-GFP pick2: 64; s288c autofluor: -1.4

Results for CC12CC[C@H]3[C@@H](CCC4(O)C[C@H](O)CCC34/C=N/NC(=O)c3ccccc3[N+](=O)[O-])C1(O)CCC2C1=CC(=O)OC1 (some centres undefined) ?
RPL19A-GFP yeast: 96; MEP2 TOR yeast: 106; CIT2 TOR yeast: 100; AGP1-GFP MLPCN: 104

Results for COc1cc([C@H]2OC[C@H]3[C@@H]2CO[C@@H]3c2cc(OC)c(O[C@@H]3O[C@H](CO)[C@@H](O)[C@H](O)[C@H]3O)c(OC)c2)cc(OC)c1O[C@H]1O[C@@H](CO)[C@H](O)[C@@H](O)[C@@H]1O ?
LAP4-GFP MLPCN: 101; RPL19A-GFP yeast: 99; MEP2 TOR yeast: 101; CIT2 TOR yeast: 94; AGP1-GFP MLPCN: 107

What do the screens show for `CC1(C)C[C@H]2C=C(C=O)[C@]3(C=O)C[C@]3(C)[C@H]2C1`?
LAP4-GFP MLPCN: 149; RPL19A-GFP yeast: 61; MEP2 TOR yeast: 122; CIT2 TOR yeast: 103; AGP1-GFP MLPCN: 70; LAP4-GFP pick2: 198*; MEP2-GFP pick2: 201*; RPL19A-GFP pick2: 79; CIT2-GFP pick2: 188*; AGP1-GFP pick2: 91; s288c autofluor: 1.4

What do the screens show for `CC[C@H](C)/C=C(C)/C=C/C1=CC2=C(Cl)C(=O)[C@@](C)(OC(C)=O)C(=O)C2=CO1`?
LAP4-GFP MLPCN: 75; RPL19A-GFP yeast: 28*; MEP2 TOR yeast: 79; CIT2 TOR yeast: 74; AGP1-GFP MLPCN: 8; LAP4-GFP pick2: 71; MEP2-GFP pick2: 97; RPL19A-GFP pick2: 29*; CIT2-GFP pick2: 77; AGP1-GFP pick2: 14; s288c autofluor: 2

How did O=C1NC(=O)N(Cc2ccc(F)cc2)C(=O)/C1=C/c1cccs1 do in these assays?
LAP4-GFP MLPCN: 170*; RPL19A-GFP yeast: 88; MEP2 TOR yeast: 99; CIT2 TOR yeast: 76; AGP1-GFP MLPCN: 91; LAP4-GFP pick2: 196*; MEP2-GFP pick2: 133; RPL19A-GFP pick2: 76; CIT2-GFP pick2: 79; AGP1-GFP pick2: 81; s288c autofluor: 0.1

Compound activity: PubChem BioAssay, NMMLSC
